What all share (details): compound concentration in added solution (µM; 5 µl added to 20 µl cells): 10; 18 h
Assay [1] deals with A431. Nature of the assay: LBPA endosome anti-LBPA integrated intensity (sum per cell), Z-score; higher = more LBPA staining. The method in brief: (§1)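 Z-scores normalised in AcuityXpress are given for per-cell integrated LBPA or filipin intensity, measured whole-cell or within LBPA endosomes by MetaXpress segmentation. Cells (HeLa MZ or A431, 3,500 per well in 20 µl) were seeded onto 5 µl of 10 µM compound solution in duplicate 384-well imaging plates and fixed in 4% PFA after 18 h.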

For assay [2], the system named is HeLa MZ. Described as above. The method in brief:
as §1

Assay [3] concerns A431. Nature of the assay: whole-cell filipin (free cholesterol) integrated intensity, Z-score; higher = more cholesterol staining. In a few lines: as §1
For assay [4], the system named is HeLa MZ. Described as above. In a few lines:
as §1

In assay [5] the test system is A431. Briefly: filipin (cholesterol) integrated intensity within LBPA endosomes, Z-score; higher = more cholesterol in LBPA endosomes. The method in brief:
as §1

For assay [6], the system named is HeLa MZ. The assay is described as above. The method in brief:
as §1

Where a name gives a salt, the structure may show the parent alone.

Take `CC(=O)[C@H]1CC[C@H]2[C@@H]3C[C@H](C)C4=CC(=O)CC[C@]4(C)[C@H]3[C@@H](O)C[C@]12C` [Medrysone]: the figures for the “LBPA endosome anti-LBPA integrated intensity (z-score)” value in assay [1] and in assay [2] were 1.76 and 1, respectively. The “whole-cell filipin (z-score)” value in assay [3] is 0.12; in assay [4], 0.163. For the same compound, the results for the “filipin (z-score)” value in assay [5] and in assay [6] were 0.432 and 0.0722, respectively.

Take `C[N+]1(C)CCC(=C(c2ccccc2)c2ccccc2)CC1` [Diphemanil methylsulfate]: the “LBPA endosome anti-LBPA integrated intensity (z-score)” value is -0.603 in assay [1] and -1.21 in assay [2]. Besides, the “whole-cell filipin (z-score)” value is -0.868 in assay [3] and -0.964 in assay [4]. The “filipin (z-score)” value in assay [5] was -0.428; in assay [6], -0.688.

In the case of `NC(=O)N1c2ccccc2C=Cc2ccccc21` [Carbamazepine], the “LBPA endosome anti-LBPA integrated intensity (z-score)” value was -0.439 in assay [1] and -0.106 in assay [2]. In addition, the results for the “whole-cell filipin (z-score)” value in assay [3] and in assay [4] were -0.553 and -0.708, respectively. Besides, the results for the “filipin (z-score)” value in assay [5] and in assay [6] were -0.587 and -0.687, respectively.

Turning to `CN(C/C=C/c1ccccc1)Cc1cccc2ccccc12` [Naftifine hydrochloride], the “LBPA endosome anti-LBPA integrated intensity (z-score)” value in assay [1] was -0.115; in assay [2], -0.525. Besides, the “whole-cell filipin (z-score)” value is 0.224 in assay [3] and -0.277 in assay [4]. For the same compound, the “filipin (z-score)” value was -0.136 in assay [5] and -0.339 in assay [6].

`Cc1ccnc(NS(=O)(=O)c2ccc(N)cc2)n1` [Sulfamerazine]: the results for the “LBPA endosome anti-LBPA integrated intensity (z-score)” value in assay [1] and in assay [2] were -0.529 and -1.13, respectively. The results for the “whole-cell filipin (z-score)” value in assay [3] and in assay [4] were -0.353 and -0.0674, respectively. Further, the “filipin (z-score)” value in assay [5] was -0.45; in assay [6], -0.567.

With `O=C(Nc1cccc2c(=O)cc(-c3nnn[nH]3)oc12)c1ccc(OCCCCc2ccccc2)cc1` [Pranlukast], the “LBPA endosome anti-LBPA integrated intensity (z-score)” value in assay [1] is -0.507; in assay [2], -1.1. Further, the “whole-cell filipin (z-score)” value in assay [3] is -0.413; in assay [4] it was -0.657. Besides, the results for the “filipin (z-score)” value in assay [5] and in assay [6] were -0.501 and -0.637, respectively.

`CC1(C)S[C@@H]2[C@H](NC(=O)[C@H](N)c3ccccc3)C(=O)N2[C@H]1C(=O)OC1OC(=O)c2ccccc21` (some centres undefined) [Talampicillin hydrochloride]: the “LBPA endosome anti-LBPA integrated intensity (z-score)” value is -0.446 in assay [1] and 0.322 in assay [2]. Also, the “whole-cell filipin (z-score)” value is -0.121 in assay [3] and 0.482 in assay [4]. Also, the results for the “filipin (z-score)” value in assay [5] and in assay [6] were -0.392 and -0.35, respectively.

Take `CCCNC(C)(C)COC(=O)c1ccccc1` [Meprylcaine hydrochloride]: the figures for the “LBPA endosome anti-LBPA integrated intensity (z-score)” value in assay [1] and in assay [2] were -0.522 and -0.427, respectively. The “whole-cell filipin (z-score)” value in assay [3] was -0.299; in assay [4], -0.094. Also, the “filipin (z-score)” value in assay [5] is -0.429; in assay [6] it was -0.419.

As to `OC(Cn1cncn1)(Cn1cncn1)c1ccc(F)cc1F` [Fluconazole], the “LBPA endosome anti-LBPA integrated intensity (z-score)” value is -0.239 in assay [1] and 0.69 in assay [2]. For the same compound, the “whole-cell filipin (z-score)” value in assay [3] is -0.0365; in assay [4], 0.704. Further, the entries for the “filipin (z-score)” value in assay [5] and in assay [6] were -0.366 and -0.348, respectively.

For the compound `CO/N=C(\C(=O)N[C@@H]1C(=O)N2C(C(=O)O)=C(COC(C)=O)CS[C@H]12)c1csc(N)n1` [Cefotaxime sodium salt], the “LBPA endosome anti-LBPA integrated intensity (z-score)” value in assay [1] was -0.36; in assay [2] it was -0.201. Besides, the “whole-cell filipin (z-score)” value is -0.822 in assay [3] and -0.63 in assay [4]. Further, the “filipin (z-score)” value was -0.554 in assay [5] and -0.583 in assay [6].

`O=C(OCC(O)CO)c1ccccc1Nc1ccnc2cc(Cl)ccc12` (centres undefined) [Glafenine hydrochloride]: the “LBPA endosome anti-LBPA integrated intensity (z-score)” value in assay [1] stood at 0.592; in assay [2] it was 1.9. Also, the “whole-cell filipin (z-score)” value is -1 in assay [3] and -1.18 in assay [4]. Also, the “filipin (z-score)” value in assay [5] is -0.297; in assay [6] it was 0.0497.

Turning to `COc1cc(Cc2cnc(N)nc2N)cc(OC)c1OC` [Trimethoprim], the “LBPA endosome anti-LBPA integrated intensity (z-score)” value in assay [1] was -0.479; in assay [2], -0.434. Besides, the results for the “whole-cell filipin (z-score)” value in assay [3] and in assay [4] were -0.787 and -0.667, respectively. The “filipin (z-score)” value in assay [5] was -0.515; in assay [6] it was -0.558.

Regarding `COc1ccccc1N1CCN(CCCCNC(=O)c2ccc3ccccc3c2)CC1`, the “LBPA endosome anti-LBPA integrated intensity (z-score)” value was 2.82 in assay [1] and 1.25 in assay [2]. Moreover, the entries for the “whole-cell filipin (z-score)” value in assay [3] and in assay [4] were 2.45 and 2.22, respectively. Besides, the “filipin (z-score)” value in assay [5] turned out to be 2.37; in assay [6], 3.33.

With `CCCNC(C)C(=O)Nc1c(C)csc1C(=O)OC` (centres undefined) [Articaine hydrochloride], the “LBPA endosome anti-LBPA integrated intensity (z-score)” value in assay [1] is -0.511; in assay [2], -1.09. Also, the “whole-cell filipin (z-score)” value in assay [3] is -0.0579; in assay [4], -0.354. Besides, the “filipin (z-score)” value is -0.492 in assay [5] and -0.461 in assay [6].

Consider `COC(=O)N/N=C/c1c[n+]([O-])c2ccccc2[n+]1[O-]` [Carbadox], for which the “LBPA endosome anti-LBPA integrated intensity (z-score)” value was -0.532 in assay [1] and -0.164 in assay [2]. The “whole-cell filipin (z-score)” value in assay [3] was -0.439; in assay [4], -0.327. Further, the entries for the “filipin (z-score)” value in assay [5] and in assay [6] were -0.53 and -0.532, respectively.

Consider `Cc1ccccc1OCC(O)CO` (centres undefined) [Mephenesin], for which the figures for the “LBPA endosome anti-LBPA integrated intensity (z-score)” value in assay [1] and in assay [2] were -0.324 and 0.139, respectively. For the same compound, the “whole-cell filipin (z-score)” value is -0.27 in assay [3] and 0.183 in assay [4]. Also, the “filipin (z-score)” value in assay [5] is -0.409; in assay [6], -0.223.

`O=C1O[C@H]([C@@H](O)CO)C(O)=C1O` [Ascorbic acid]: the “LBPA endosome anti-LBPA integrated intensity (z-score)” value in assay [1] is -0.608; in assay [2] it was -0.991. Further, the “whole-cell filipin (z-score)” value in assay [3] was -0.369; in assay [4] it was 0.278. Moreover, the “filipin (z-score)” value in assay [5] was -0.529; in assay [6], -0.527.

In the case of `COc1cc2nc(N3CCN(C(=O)C4CCCO4)CC3)nc(N)c2cc1OC` (centres undefined) [Terazosin hydrochloride], the results for the “LBPA endosome anti-LBPA integrated intensity (z-score)” value in assay [1] and in assay [2] were -0.178 and 0.906, respectively. Also, the “whole-cell filipin (z-score)” value is -0.323 in assay [3] and -0.357 in assay [4]. For the same compound, the figures for the “filipin (z-score)” value in assay [5] and in assay [6] were -0.379 and 0.00198, respectively.

For the compound `CC(C(O)c1ccc(O)cc1)N1CCC(Cc2ccccc2)CC1` (centres undefined) [Ifenprodil tartrate], the “LBPA endosome anti-LBPA integrated intensity (z-score)” value is 0.387 in assay [1] and -0.296 in assay [2]. Also, the results for the “whole-cell filipin (z-score)” value in assay [3] and in assay [4] were 0.502 and 0.445, respectively. Besides, the figures for the “filipin (z-score)” value in assay [5] and in assay [6] were 0.406 and 0.378, respectively.

Turning to `CC(C)NCC(O)c1ccc2ccccc2c1` (centres undefined) [Pronethalol hydrochloride], the “LBPA endosome anti-LBPA integrated intensity (z-score)” value in assay [1] is 0.244; in assay [2], -0.115. Also, the “whole-cell filipin (z-score)” value in assay [3] was 0.379; in assay [4], 0.0476. The entries for the “filipin (z-score)” value in assay [5] and in assay [6] were -0.072 and -0.11, respectively.

With `N[C@H]1CONC1=O` [(S)-(-)-Cycloserine], the “LBPA endosome anti-LBPA integrated intensity (z-score)” value in assay [1] was -0.455; in assay [2], -0.138. Moreover, the “whole-cell filipin (z-score)” value is -0.147 in assay [3] and -0.221 in assay [4]. For the same compound, the results for the “filipin (z-score)” value in assay [5] and in assay [6] were -0.457 and -0.283, respectively.

Consider `O=C1OC(CN2CCOCC2)CN1/N=C/c1ccc([N+](=O)[O-])o1` (centres undefined) [Furaltadone hydrochloride], for which the “LBPA endosome anti-LBPA integrated intensity (z-score)” value in assay [1] is -0.539; in assay [2], -0.499. In addition, the figures for the “whole-cell filipin (z-score)” value in assay [3] and in assay [4] were -0.319 and -0.322, respectively. For the same compound, the “filipin (z-score)” value in assay [5] was -0.493; in assay [6], -0.666.

As for `CC(C)NC(=N)NC(=N)Nc1ccc(Cl)cc1` [Proguanil hydrochloride], the “LBPA endosome anti-LBPA integrated intensity (z-score)” value in assay [1] was -0.302; in assay [2], 1.15. Also, the “whole-cell filipin (z-score)” value in assay [3] is -0.0125; in assay [4], 0.372. Besides, the results for the “filipin (z-score)” value in assay [5] and in assay [6] were -0.375 and -0.0535, respectively.

Consider `O=C1C(O)=C(O)C(=O)C(O)=C1O` [Tetrahydroxy-1,4-quinone monohydrate], for which the results for the “LBPA endosome anti-LBPA integrated intensity (z-score)” value in assay [1] and in assay [2] were -0.376 and 0.48, respectively. Further, the “whole-cell filipin (z-score)” value was -0.203 in assay [3] and -0.164 in assay [4]. In addition, the results for the “filipin (z-score)” value in assay [5] and in assay [6] were -0.404 and -0.442, respectively.
